Measured values taken from PubChem BioAssay.
Activity calls are given as the source filed them.

Columns and labels:
[1] = system: Plasmodium falciparum Sir2 (PF13_0152, Sir2A); assay: pfSir2 binders on small-molecule microarrays, primary screen, biochemical, small-molecule microarray, 635 nm fluorescence (AID 1098); conditions: small-molecule microarray binding, fluorescence 635 nm; higher = more signal;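 further: score merges spot fluorescence intensity with its signal-to-noise ratio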
[2] = small-molecule microarray binders of probe aDKK1, primary screen, biochemical, biotinylated probe, 635/667 nm fluorescence (AID 1099); conditions: higher = more signal;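 further: score merges 667nm spot fluorescence with signal to noise across triplicate slides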
[3] = small-molecule microarray binders of probe aCHRDL2, primary screen, biochemical, biotinylated probe, 635/667 nm fluorescence (AID 1100); conditions: higher = more signal
[4] = splicing luciferase reporter signal modulators, primary screen, spliceosome inhibition project, cell-based, HEK293, splice +/- reporter (AID 1101); conditions: luminescence, 24 h, higher = more signal, called active from +8 up or from −8 down;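 further: HEK293 cells carrying a splicing-competent luciferase reporter gene; test concentration not given here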
[5] = molecular target: Fibroblast growth factor 10 (Homo sapiens) (UniProt O15520); assay: FGF10 binders on small-molecule microarrays, primary screen, biochemical, small-molecule microarray, 635 nm fluorescence (AID 1102); conditions: FGF10 binding, fluorescence 635 nm, higher = more signal
[6] = system: glycogen synthase kinase-3 (GSK3A per assay name; protocol says GSK3B); assay: GSK3 binders on small-molecule microarrays, primary screen, biochemical, small-molecule microarray, 635 nm fluorescence, GSK3A (AID 1103); conditions: small-molecule microarray binding, fluorescence 635 nm; higher = more signal; further: the record names both GSK3A and GSK3B
[7] = molecular target: Epidermal growth factor receptor (Homo sapiens) (UniProt P00533); assay: EGFR binders on small-molecule microarrays, primary screen, biochemical, small-molecule microarray, 635 nm fluorescence (AID 1104); conditions: EGFR binding, higher = more signal;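 further: score merges 667 nm emission intensity with spot signal to noise over triplicate slides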
[8] = molecular target: Follistatin-related protein 3 (Homo sapiens) (UniProt O95633); assay: FSTL3 binders on small-molecule microarrays, primary screen, biochemical, small-molecule microarray, 635 nm fluorescence (AID 1105); conditions: FSTL3 binding, higher = more signal;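 further: score merges emission near 667 nm and signal to noise per printed spot across three slides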
[9] = molecular target: Dickkopf-related protein 1 (Homo sapiens) (UniProt O94907); assay: DKK1 binders on small-molecule microarrays, primary screen, biochemical, small-molecule microarray, 635 nm fluorescence scan (AID 1106); conditions: DKK1 binding, higher = more signal;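 further: score merges emission near 667 nm with signal to noise over three replicate slides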
[10] = system: Inhibin beta A chain (activin A); assay: INHBA (activin A) binders on microarrays, primary screen, biochemical, small-molecule microarray, 635 nm fluorescence scan (AID 1107); conditions: small-molecule microarray binding, higher = more signal;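 further: mouse activin A protein probed at 4.33 µg/mL on printed slides; score merges bound-protein fluorescence near 667 nm with spot signal-to-noise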
[11] = system: Human papillomavirus type 1a protein E7 (residues 44-93); assay: HPV1a E7 fragment binders on microarrays, primary screen, biochemical, small-molecule microarray, residues 44-93, 635 nm fluorescence (AID 1108); conditions: small-molecule microarray binding, fluorescence 635 nm; higher = more signal;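 further: E7 fragment applied at 1 µg/mL in TBST for 1 h at 4 C; score combines spot fluorescence with its signal to noise ratio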
[12] = modulators of HCV replicon luciferase signal, primary screen, HCV replication inhibitor project, Huh7 cells, luciferase reporter (AID 1109); conditions: 48 h, higher = more signal;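 further: huh7 hepatoma cells harbouring a luciferase neomycin HCV replicon reporter; luciferase luminescence as measure of HCV replicon replication; test concentration not given here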
[13] = molecular target: Left-right determination factor 2 (Homo sapiens) (UniProt O00292); assay: LEFTY2 binders on small-molecule microarrays, primary screen, biochemical, small-molecule microarray, 635 nm fluorescence scan (AID 1110); conditions: LEFTY2 binding, higher = more signal
[14] = molecular target: Calmodulin-1 (Homo sapiens) (UniProt P0DP23); assay: CALM1 binders on microarrays, EGTA buffer, profiling panel, biochemical, small-molecule microarray, Cy5-labelled CALM1 (AID 1111); conditions: Cy5-CALM1 binding fluorescence, higher = more signal;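 further: labelled calmodulin applied in Tris saline Tween buffer holding calcium plus EGTA and DTT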
[15] = molecular target: Calmodulin-1 (Homo sapiens) (UniProt P0DP23); assay: calcium-bound CALM1 binders on microarrays, profiling panel, artefact control for SMM control-protein annotation, biochemical, small-molecule microarray, Cy5-labelled CALM1, plus calcium (AID 1112); conditions: Cy5-CALM1 binding fluorescence, higher = more signal;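 further: score merges spot fluorescence with signal to noise from triplicate slides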
[16] = small-molecule microarray binders of probe aWnt5a, primary screen, biochemical, biotinylated probe, 635/667 nm fluorescence (AID 1113); conditions: higher = more signal;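 further: score merges 667 nm fluorescence intensity with signal-to-noise per printed feature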
[17] = small-molecule microarray binders of probe aShh, primary screen, biochemical, biotinylated probe, 635/667 nm fluorescence (AID 1114); conditions: higher = more signal;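 further: probe is biotin-labelled aShh protein from a stem cell growth factor screen; measures binding of labelled protein to compounds printed on the slide; score merges feature fluorescence at 667 nm with signal-to-noise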
[18] = small-molecule microarray binders of probe aNog, primary screen, biochemical, biotinylated probe, 635/667 nm fluorescence (AID 1115); conditions: higher = more signal;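 further: probe is biotinylated aNog protein used at 0.15 µg/mL for 1 h at 4 C; z-score combines 667 nm fluorescence of each spot with its signal to noise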
[19] = molecular target: Torsin-1A-interacting protein 1 (Homo sapiens) (UniProt Q5JTV8); assay: LAP1 binders from COS7 cell lysate, primary screen, small-molecule microarray, 635/667 nm fluorescence (AID 1116); conditions: COS7-hLAP1 lysate binding, 635 nm fluorescence, higher = more signal
[20] = molecular target: Alpha-bungarotoxin (Bungarus multicinctus) (UniProt P60615); assay: alpha-bungarotoxin binders on microarray, profiling panel, artefact control for SMM control protein annotation, biochemical, small-molecule microarray, Alexa647 label, 635/667 nm fluorescence (AID 1117); conditions: alpha-BTX-A647 binding fluorescence, higher = more signal
Chain of Alpha-bungarotoxin (Bungarus multicinctus) (P60615 whole entry, looked up): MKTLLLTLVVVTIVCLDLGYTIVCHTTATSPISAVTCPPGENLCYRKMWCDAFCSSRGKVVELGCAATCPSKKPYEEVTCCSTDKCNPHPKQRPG

Chain of Dickkopf-related protein 1 (Homo sapiens) (O94907 whole entry, looked up): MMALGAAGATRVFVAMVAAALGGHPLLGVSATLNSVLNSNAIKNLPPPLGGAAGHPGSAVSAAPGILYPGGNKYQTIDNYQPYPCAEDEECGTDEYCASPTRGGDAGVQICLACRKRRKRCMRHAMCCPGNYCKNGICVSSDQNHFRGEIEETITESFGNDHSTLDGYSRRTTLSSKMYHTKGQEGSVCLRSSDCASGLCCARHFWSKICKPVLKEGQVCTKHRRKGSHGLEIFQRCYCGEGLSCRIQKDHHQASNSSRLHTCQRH
Chain of Torsin-1A-interacting protein 1 (Homo sapiens) (Q5JTV8 whole entry, looked up): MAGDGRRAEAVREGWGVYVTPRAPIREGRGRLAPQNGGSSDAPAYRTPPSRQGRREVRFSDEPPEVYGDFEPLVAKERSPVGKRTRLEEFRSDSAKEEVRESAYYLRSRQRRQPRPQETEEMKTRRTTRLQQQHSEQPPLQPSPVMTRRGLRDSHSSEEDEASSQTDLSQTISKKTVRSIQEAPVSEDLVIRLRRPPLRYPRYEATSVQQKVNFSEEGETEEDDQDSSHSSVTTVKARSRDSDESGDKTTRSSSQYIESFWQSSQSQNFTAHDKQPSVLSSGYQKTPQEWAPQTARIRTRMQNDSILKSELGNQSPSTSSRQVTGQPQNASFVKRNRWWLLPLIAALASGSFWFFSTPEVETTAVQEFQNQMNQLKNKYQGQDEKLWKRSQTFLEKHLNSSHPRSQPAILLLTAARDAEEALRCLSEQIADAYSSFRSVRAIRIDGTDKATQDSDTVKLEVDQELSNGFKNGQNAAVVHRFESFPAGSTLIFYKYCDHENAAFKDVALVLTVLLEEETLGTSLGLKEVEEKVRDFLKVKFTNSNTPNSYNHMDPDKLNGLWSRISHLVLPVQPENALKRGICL
Chain of Fibroblast growth factor 10 (Homo sapiens) (O15520 whole entry, looked up): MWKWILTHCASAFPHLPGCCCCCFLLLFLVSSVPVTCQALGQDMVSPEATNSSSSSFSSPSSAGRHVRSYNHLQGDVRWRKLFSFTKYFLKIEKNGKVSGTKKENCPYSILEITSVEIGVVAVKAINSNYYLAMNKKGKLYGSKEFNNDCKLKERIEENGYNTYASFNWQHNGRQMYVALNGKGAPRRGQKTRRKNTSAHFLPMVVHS
Chain of Follistatin-related protein 3 (Homo sapiens) (O95633 whole entry, looked up): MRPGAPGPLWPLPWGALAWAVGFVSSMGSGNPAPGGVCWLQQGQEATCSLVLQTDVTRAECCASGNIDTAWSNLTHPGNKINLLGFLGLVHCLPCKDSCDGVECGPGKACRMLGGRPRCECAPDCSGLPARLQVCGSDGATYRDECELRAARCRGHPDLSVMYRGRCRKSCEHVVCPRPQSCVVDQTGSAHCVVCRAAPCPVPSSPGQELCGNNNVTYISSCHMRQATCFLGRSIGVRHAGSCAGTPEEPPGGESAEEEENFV
Chain of Left-right determination factor 2 (Homo sapiens) (O00292 whole entry, looked up): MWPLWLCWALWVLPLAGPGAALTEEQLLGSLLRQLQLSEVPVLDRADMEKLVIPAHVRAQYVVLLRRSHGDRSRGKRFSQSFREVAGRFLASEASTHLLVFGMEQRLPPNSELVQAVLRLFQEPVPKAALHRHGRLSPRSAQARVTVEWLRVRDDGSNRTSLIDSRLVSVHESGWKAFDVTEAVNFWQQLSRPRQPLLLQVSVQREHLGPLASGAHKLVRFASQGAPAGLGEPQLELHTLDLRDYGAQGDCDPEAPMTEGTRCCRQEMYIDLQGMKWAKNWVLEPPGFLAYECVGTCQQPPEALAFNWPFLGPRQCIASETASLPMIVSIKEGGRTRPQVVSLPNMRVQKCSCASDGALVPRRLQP
Chain of Epidermal growth factor receptor (Homo sapiens) (P00533 whole entry, looked up): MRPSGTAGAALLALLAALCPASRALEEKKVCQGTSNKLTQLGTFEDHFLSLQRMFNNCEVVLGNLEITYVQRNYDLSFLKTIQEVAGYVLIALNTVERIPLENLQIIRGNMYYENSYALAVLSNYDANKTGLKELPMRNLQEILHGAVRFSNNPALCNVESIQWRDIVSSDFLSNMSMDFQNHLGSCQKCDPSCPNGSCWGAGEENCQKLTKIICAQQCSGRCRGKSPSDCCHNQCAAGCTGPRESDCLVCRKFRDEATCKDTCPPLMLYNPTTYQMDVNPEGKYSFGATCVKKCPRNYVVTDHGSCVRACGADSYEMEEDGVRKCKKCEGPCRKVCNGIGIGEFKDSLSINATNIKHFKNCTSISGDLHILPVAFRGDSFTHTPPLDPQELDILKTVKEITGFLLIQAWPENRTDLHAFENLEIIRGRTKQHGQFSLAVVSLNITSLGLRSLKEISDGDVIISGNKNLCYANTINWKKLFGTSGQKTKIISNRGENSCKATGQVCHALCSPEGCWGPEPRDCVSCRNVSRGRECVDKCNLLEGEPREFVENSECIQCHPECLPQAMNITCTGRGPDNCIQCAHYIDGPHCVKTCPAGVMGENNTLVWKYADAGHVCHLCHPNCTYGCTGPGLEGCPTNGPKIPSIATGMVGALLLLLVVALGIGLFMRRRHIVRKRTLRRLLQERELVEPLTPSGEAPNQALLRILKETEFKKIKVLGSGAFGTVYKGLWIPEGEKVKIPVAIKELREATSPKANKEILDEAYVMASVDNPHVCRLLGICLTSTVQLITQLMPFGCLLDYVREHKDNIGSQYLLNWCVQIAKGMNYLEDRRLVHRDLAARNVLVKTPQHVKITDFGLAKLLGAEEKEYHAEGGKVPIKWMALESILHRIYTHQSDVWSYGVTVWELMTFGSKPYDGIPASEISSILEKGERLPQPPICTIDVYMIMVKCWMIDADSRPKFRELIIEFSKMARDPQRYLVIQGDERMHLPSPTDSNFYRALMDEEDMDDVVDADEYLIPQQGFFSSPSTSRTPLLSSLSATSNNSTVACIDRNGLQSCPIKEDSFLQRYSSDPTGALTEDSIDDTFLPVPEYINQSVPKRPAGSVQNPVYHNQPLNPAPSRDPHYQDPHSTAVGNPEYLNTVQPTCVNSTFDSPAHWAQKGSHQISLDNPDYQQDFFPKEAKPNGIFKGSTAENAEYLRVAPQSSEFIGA

Row | Structure (SMILES) | composite z-score [1] | composite z-score [2] | composite z-score [3] | z-score [4] | composite z-score [5] | composite z-score [6] | composite z-score [7] | composite z-score [8] | composite z-score [9] | composite z-score [10] | composite z-score [11] | z-score [12] | composite z-score [13] | composite z-score [14] | composite z-score [15] | composite z-score [16] | composite z-score [17] | composite z-score [18] | composite z-score [19] | composite z-score [20]
1 | O=C1O[C@@H](c2ccccc2)[C@@H](c2ccccc2)N2[C@@H](c3ccc(OCCO)cc3)[C@]3(C(=O)Nc4ccc(C#CC5(O)CCCCCC5)cc43)[C@@H](C(=O)NC[C@H](O)c3ccccc3)[C@H]12 | 1.37 | 0.914 | 0.864 | -0.828 (inactive) | 1.15 | 1.17 | 0.244 | 1.25 | 0.382 | 0.42 | 1.24 | -2.06 | 0.497 | 1.97 | 0.638 | -0.0877 | 0.172 | 1.21 | 1.94 | 2.42
2 | CC(=O)OC(C/C=C\B1OC(C)(C)C(C)(C)O1)c1ccccc1 (stereo not given) | -0.552 | -0.264 | 0.281 | -2.42 (inactive) | -0.704 | -0.138 | 0.247 | 0.173 | 0.0618 | 1.38 | -0.328 | 0.386 | 0.149 | -1.33 | -0.664 | -0.152 | -0.0813 | -0.405 | -0.0001 | -0.236
3 | C#CCOc1ccc(C[C@H]2C(=O)O[C@H](Cc3ccccc3)[C@H](/C=C/C3CC3)N2CC#C)cc1 | 1.32 | -0.162 | -0.0338 | -1.18 (inactive) | -0.425 | -0.526 | -0.925 | -0.566 | -0.175 | 0.809 | -0.462 | -2.14 | -0.36 | -0.491 | -0.685 | -0.176 | -0.153 | -0.433 | 0.204 | 0.0192
4 | CCN(CC)c1ccc(N2CC=CC34O[C@@H]5C=CCOC(=O)[C@@H]5[C@H]3C(=O)N(C(CO)C(C)C)[C@@H]4C2=O)cc1 (stereo not given in full) | -0.0952 | -0.239 | -0.202 | -0.133 (inactive) | -0.608 | -0.142 | -1.01 | -0.586 | 0.0041 | 0.761 | -0.825 | -0.496 | -0.827 | -0.647 | -0.752 | -0.129 | -0.0626 | -0.481 | -0.257 | -0.274
5 | C=CCNC(=O)[C@H]1[C@@H]2C(=O)O[C@@H](c3ccccc3)[C@@H](c3ccccc3)N2[C@@H](c2ccc(OCCO)cc2)[C@]12C(=O)Nc1ccc(C#CCCO)cc12 | 1.36 | 0.299 | 0.797 | -1.26 (inactive) | 0.241 | -0.145 | -0.105 | 0.359 | -0.059 | 0.629 | 0.699 | -0.735 | -0.0631 | 0.0076 | 0.295 | -0.175 | -0.0769 | 0.332 | 1.42 | 1.9
6 | O=C(NC1CC1)[C@@H]1c2ccccc2C(=O)N(Cc2ccccc2C(F)(F)F)[C@H]1c1ccc(CO)cc1 | 0.271 | 0.561 | 0.341 | -0.0246 (inactive) | 0.554 | 1.27 | 0.388 | 0.471 | 0.113 | 0.708 | 1.06 | -0.639 | 0.319 | 0.64 | 0.585 | -0.0977 | 0.172 | 0.0272 | 0.714 | 0.353
7 | O=C(NO)[C@]1(Cc2ccccc2)N=C(c2ccc(OCCCO)cc2)O[C@@H]1c1ccccc1 | 1.3 | 0.256 | 0.694 | -4.02 (inactive) | -0.227 | -0.371 | -0.637 | 0.262 | -0.546 | -0.169 | -0.281 | -1.73 | -0.79 | -0.271 | 0.309 | -0.377 | 0.157 | 0.168 | 0.395 | 2.41
8 | COc1ccc([Si](C)(C)[C@H]2[C@H](CC(=O)N(CCO)Cc3ccccc3)O[C@@]3(C(=O)N(Cc4ccc(N5CCOC5=O)cc4)c4ccccc43)[C@@H]2C)cc1 | 0.614 | 0.0402 | 0.32 | -1.56 (inactive) | 0.286 | -0.137 | 0.109 | 0.276 | 0.512 | 0.6 | 0.162 | -2.94 | 0.23 | 0.228 | 0.342 | -0.0944 | 0.493 | 0.473 | 0.639 | 1.02
9 | COc1ccc(CCNC(=O)[C@@]2(Sc3ccc(C)cc3)CC(=O)N(Cc3ccccc3)[C@@H]2c2ccc(CO)cc2I)cc1 | 1.16 | -0.0607 | 0.566 | -1.24 (inactive) | -0.553 | -0.407 | -0.46 | 0.149 | 0.0928 | 0.761 | 0.152 | -2.18 | -1.46 | -0.615 | -0.0032 | -0.17 | -0.596 | 0.0805 | -0.72 | 0.672
10 | COc1ccc([Si](C)(C)[C@@H]2[C@@H](CCn3cc([C@H](O)c4ccccc4)nn3)O[C@]3(C(=O)N(C)c4c(Br)cc(C)cc43)[C@H]2C)cc1 | -0.384 | 0.041 | 0.703 | -3.07 (inactive) | 0.0565 | -0.755 | -0.212 | -0.395 | -0.248 | 0.206 | -1.29 | -4.23 | 0.287 | -0.0327 | 0.0747 | -0.157 | -0.0991 | -0.169 | 0.184 | 0.178
11 | CC1CC/C=C\[C@H]2OC34C=CCN(C(C)C)C(=O)[C@H]3N(C(CO)C(C)C)C(=O)[C@@H]4C2C(=O)O1 (stereo not given in full) | -0.144 | 0.0383 | 0.228 | -0.0607 (inactive) | -0.505 | -0.95 | -0.818 | -0.253 | -0.429 | 0.64 | -1.48 | -0.403 | -0.944 | -1 | -0.339 | -0.202 | -0.0626 | -0.178 | 0.193 | -2.8
12 | CO[C@H]1O[C@H](CO)[C@@H](OC(=O)Nc2ccccc2)[C@H](OC(=O)Nc2ccccc2-c2ccccc2)[C@@H]1OC(=O)Nc1ccccc1-c1ccccc1 | 1.36 | 0.318 | 0.464 | -1.05 (inactive) | 1.19 | 1.32 | 0.561 | 1.16 | 0.621 | 0.522 | 0.781 | -3.09 | 0.986 | 1.95 | 0.357 | 0.131 | 1.85 | 1.59 | 1.1 | 2.77
13 | CCCCCN1CC=CC23O[C@@H]4/C=C\CCC(C)OC(=O)C4[C@H]2C(=O)N(CCCO)[C@@H]3C1=O (stereo not given in full) | 0.936 | -0.212 | 0.183 | -0.246 (inactive) | -0.753 | -0.723 | -1.36 | -1.24 | -0.543 | 0.797 | -0.93 | -0.333 | -1.15 | -1.35 | 0.0216 | -0.194 | -0.2 | -0.0511 | 1.99 | 2.69
14 | O=C(NCC(F)(F)F)[C@@H]1c2ccccc2C(=O)N(C2Cc3ccccc3C2)[C@H]1c1ccc(CO)cc1 | 0.23 | 0.621 | 0.715 | -0.658 (inactive) | -0.691 | -0.605 | -0.621 | -0.584 | -0.808 | 1.03 | -1.07 | -0.561 | -1.21 | 0.342 | 1.14 | -0.129 | 0.267 | 0.109 | 0.179 | -1.22
15 | C=CC[C@@]1(C(=O)NCc2ccccc2)N=C(c2ccc(OCCCO)cc2)O[C@@H]1c1ccccc1 | 1.54 | 0.787 | 1.31 | -1.19 (inactive) | -0.28 | 0.659 | -1.08 | -0.571 | -0.918 | 0.997 | 0.483 | -3.03 | -0.762 | 1.68 | 0.369 | -0.101 | 0.123 | 0.49 | 1.68 | 1.1
16 | O=C1c2ccccc2C(=O)c2cc([C@H]3Oc4ccccc4S(=O)(=O)N4CCC[C@@H]34)ccc21 | -1.12 | -0.108 | 0.461 | -0.833 (inactive) | -0.439 | -0.896 | -0.727 | -1.02 | 0.11 | 1.09 | -1.1 | -2 | -0.148 | -0.94 | 0.812 | -0.16 | -0.214 | 0.0431 | -0.749 | -0.744
17 | COC(=O)c1c(CC[C@@H](CO)NC(=O)Nc2ccc(OC)cc2)oc(C(=O)Cc2ccccc2)c1C(=O)OC | 1.36 | 0.0707 | -0.0477 | -0.487 (inactive) | 0.394 | 0.618 | 0.0445 | 0.325 | 0.353 | 0.306 | 0.316 | 0.685 | 0.239 | -0.315 | -0.464 | -0.0445 | -0.138 | 0.068 | 0.333 | 0.655
